M1 ag – agonists of human M1 muscarinic receptor | CHO-K1 hM1, Fluo-8 calcium fluorescence, agonist mode; 0% DMSO, 100% acetylcholine EC100 | activation, % at 3 µM | actives 0.33% (n = 360,000);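 active = activation above the run's mean compound activation plus 3 SD, cut at about 16% in these data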;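 note: peak over basal fluorescence ratio within a 140 s kinetic read after compound addition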
Target sequence (P11229 whole entry, looked up): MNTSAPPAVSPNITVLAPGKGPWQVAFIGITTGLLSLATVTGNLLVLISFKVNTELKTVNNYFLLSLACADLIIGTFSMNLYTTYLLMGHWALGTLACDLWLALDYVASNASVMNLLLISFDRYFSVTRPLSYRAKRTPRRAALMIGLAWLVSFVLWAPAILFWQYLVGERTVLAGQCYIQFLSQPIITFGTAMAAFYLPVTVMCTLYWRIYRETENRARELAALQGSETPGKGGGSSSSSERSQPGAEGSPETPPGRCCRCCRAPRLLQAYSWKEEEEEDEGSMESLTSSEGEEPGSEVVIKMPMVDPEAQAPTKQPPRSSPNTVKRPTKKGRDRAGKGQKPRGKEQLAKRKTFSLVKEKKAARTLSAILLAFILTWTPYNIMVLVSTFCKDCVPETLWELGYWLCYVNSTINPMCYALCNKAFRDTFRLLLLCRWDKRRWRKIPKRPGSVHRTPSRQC
CHRM1 antagonist – blocks human M1 muscarinic receptor; actives 1.3% (n = 360,000); CHO-K1 hM1, Fluo-8 calcium fluorescence, ACh EC80 antagonist; inhibition, % at 3 µM; P11229;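 active = percent inhibition above its own plate's cutoff, namely the mean of that plate's compound wells plus 3 SD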;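 note: peak over basal fluorescence ratio during 140 s after agonist addition; 0% = ACh EC80 plus DMSO and 100% = DMSO alone without agonist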
M1 PAM – potentiates human M1 receptor response to acetylcholine; activation, % at 3 µM; CHO-K1 hM1, Fluo-8 calcium fluorescence, ACh EC20; 0% = ACh EC20, 100% = maximal ACh; actives 0.088% (n = 360,000); AID 588819; in the data active = activation above about 19%, passing the limit was not always enough
CHO-K1 Ca antag – M1 antagonist counterscreen hit in parental CHO-K1 cells. ATP-induced calcium, Fluo-8 fluorescence. inhibition, % at 3 µM. actives 0.6% (n = 360,000). AID 602250;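 active = inhibition above a per-plate cutoff, the plate's mean sample inhibition plus 3 SD, cut at about 24% in these data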;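 note: 0% = DMSO plus EC80 ATP and 100% = DMSO alone without ATP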
CHO-K1 Ca PAM – M1 PAM counterscreen hit in parental CHO-K1 cells; ATP EC20, Fluo-8 calcium fluorescence; 0% at ATP EC20, 100% at ATP max; activation, % at 3 µM; actives 0.02% (n = 360,000);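 active = activation above the run cutoff, the mean activation of all test compounds plus 3 SD, cut at about 40% in these data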;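 note: peak over basal fluorescence ratio in a 140 s read after ATP addition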
M1 ag parental – counter-screen for M1 agonists: effect in parental CHO-K1 cells | Fluo-8 calcium fluorescence; scaled to maximal ATP response, vehicle zero | activation, % at 3 µM | actives 0.48% (n = 360,000); in the data active = activation above about 15%;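 note: untransfected CHO-K1 host cells lacking M1 receptor as counterscreen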
An asterisk follows results filed as active; . = not tested or not shown. This is a sample that favours compounds with a hit; in the whole collection about 2.3% have one here.

SMILES	M1 ag	CHRM1 antagonist	M1 PAM	CHO-K1 Ca antag	CHO-K1 Ca PAM	M1 ag parental
COc1ccc(CCNC(=O)c2ccccc2NC(=O)CN2CCN(c3ccccc3O)CC2)cc1	2.5	28.3*	-8.3	7.4	10.2	7.8
C[C@H](CO)N1C[C@H](C)[C@@H](CN(C)C(=O)Nc2ccc3c(c2)OCO3)Oc2c(NC(=O)Nc3ccc4c(c3)OCO4)cccc2C1=O	-3.3	36.0*	-16.0	-0.6	-3.2	5.4
CN1/C(=C\C(=O)COC(=O)Cn2nnc(-c3ccccc3)n2)C(C)(C)c2ccccc21	-1.4	9.2	-11.3	24.0*	-6.5	1.4
CN1CCN(NC(=O)Nc2cccc(F)c2)CC1	-2.6	30.9*	-12.8	2.7	3.1	5.7
CN(C)/C=C(/C#N)C(=O)c1cccc(Oc2ccc(C(C)(C)C)cc2)c1	-1.5	-17.9	6.9	-12.6	21.1	0.0
Cc1sc2ncnc(N3CCN(CCOc4ccc(Cl)cc4)CC3)c2c1C	-3.1	43.0*	-20.5	-2.3	0.5	12.0
COc1cccc(C(=O)OCC(=O)c2c[nH]c3ccccc23)c1O	-4.8	9.8	-3.9	-2.4	11.9	5.2
COc1ccccc1N1CCN(CC(=O)Nc2ccccc2C(=O)NC(C)c2ccccc2)CC1 (centres undefined)	6.6	35.0*	-18.6	0.1	4.7	6.2
Cc1nc2ccccc2n1Cc1ccc(Cl)cc1	4.0	21.0	-17.5	33.2*	-11.6	9.2
Cc1ccc(C(=O)NN2C(=O)CSC2=S)cc1	-5.4	6.3	-1.6	-7.8	2.9	4.2
Cc1[nH]c(=O)sc1C(=O)NCc1ccc([N+](=O)[O-])cc1	-0.8	-8.4	8.1	34.8*	-11.2	0.4
CCCCCn1nc(C(=O)OCC(=O)c2c(N)n(C)c(=O)n(C)c2=O)c2ccccc2c1=O	-0.9	-5.8	8.1	-15.2	18.9	1.2
CCOC(=O)C1=C(C)Nc2ccccc2N/C1=N\S(=O)(=O)c1ccc(Cl)cc1	-6.9	36.6*	-14.7	-7.4	-1.2	5.4
Fc1ccccc1C1c2[nH]c3ccccc3c2CCN1CCCn1cccn1 (centres undefined)	-8.2	38.1*	-21.5	-8.2	5.7	0.2
O=S(=O)(c1ccc2c(c1)OCCCO2)N1CCNCC1	-5.3	-8.3	9.0	-14.0	14.9	0.4
S=C(Nc1cc(Cl)cc(Cl)c1)NC1CCN(Cc2ccccc2)CC1	8.8	23.9	-3.6	25.2*	-6.4	17.1*
Cc1cccc(C(=O)NC2CCN(CC(=O)Nc3ccccc3Cl)CC2)c1	-5.6	-14.1	5.4	-9.9	2.2	1.1
COc1ccccc1N1CCN(CC(=O)Nc2ccccc2C(=O)NCCc2ccccc2)CC1	-0.6	28.6*	-8.4	6.5	18.7	3.5
CC1=CCC(C(=O)N/N=C/c2cccs2)C(c2ccc(F)cc2)C1 (centres undefined)	1.1	-9.5	6.5	-14.0	47.8*	0.5
COc1cccc(CCNC(=O)C2CCCN(c3ncnc4c3nc3n4CCCCC3)C2)c1OC (centres undefined)	-5.0	0.5	1.4	-6.0	2.2	0.3
COc1cc(C(=O)NCC(c2cccs2)N2CCOCC2)ccc1OCc1ccccc1 (centres undefined)	-0.6	3.1	4.0	26.6*	-12.3	0.7
CNCCC=C1c2ccccc2C=Cc2ccccc21	-3.9	98.0*	-25.1	3.9	-2.8	0.8
CN1C(=O)c2ccc(C(=O)Nc3ccc4c(c3)OCO4)cc2C1=O	-2.4	-11.8	9.1	36.7*	11.6	0.1
CN1C(=O)c2ccc(N3CCCC3)cc2C1=O	-6.7	2.4	-7.4	-18.7	6.1	4.1
O=C1c2ccccc2C(=O)N1CCCc1nc2ccccc2c(=O)n1CCCn1ccnc1	-6.1	2.7	8.3	30.1*	-1.2	0.3
SMILES	M1 ag	CHRM1 antagonist	M1 PAM	CHO-K1 Ca antag	CHO-K1 Ca PAM	M1 ag parental
Cc1cc(C)c(NS(=O)(=O)c2ccc3c(c2)n(C)c(=O)n3C)c(C)c1	-0.7	-10.6	1.6	-17.2	5.2	0.3
Cc1ccc2nc(SCC(=O)Nc3ccc(F)cc3)nc(=O)n2c1	0.0	-1.3	1.1	-0.9	14.8	1.7
CCN(CC)CCNCC(O)(c1ccc(Cl)cc1)c1ccc(Cl)cc1	-12.8	51.0*	-33.0	1.3	-6.2	1.6
O=C(COc1ccccc1)NC(=S)Nc1cccc2cc(O)ccc12	18.7*	-3.8	9.9	3.6	9.8	10.6
COc1c(C)cc(C(=O)C2CCCN(Cc3ccc(Oc4ncccn4)cc3)C2)cc1C (centres undefined)	-1.2	35.2*	-18.7	3.9	11.4	6.4
CCc1nc2c(OCCOc3ccc(F)cc3)cccn2c1N(C)C(=O)c1ccc(C)cc1	-9.7	29.5	-28.3	11.1	3.3	0.6
Cc1ccc(S(=O)(=O)N2CCC(C(=O)NCc3ccccc3CN3CCCC3)CC2)cc1	-8.1	34.7*	-23.2	-3.5	3.6	0.3
O=C(NC1CCN(Cc2ccccc2)CC1)C1CCCN(c2nnc(-n3cccc3)s2)C1 (centres undefined)	-12.0	-3.9	-7.8	-11.7	19.2	-0.7
CC1(C)CC(=O)C(C=Nc2ccccc2Sc2ccccc2)=C(O)C1	-5.9	63.2*	-25.8	-2.6	1.2	0.5
COc1ccc(NC(=O)COc2ccccc2Cc2ccccc2)cc1S(N)(=O)=O	6.4	37.4*	-16.8	48.1*	-1.8	18.1*
COc1ccc(C(=O)N2CCC(C)(C(=O)O)C2)c(OC)c1 (centres undefined)	-1.1	-20.7	8.0	-5.4	8.2	-0.2
C/C=C/c1cccc(-c2nc(C(=O)N3CCCCC3)cc3c2[C@@H](CCO)N(C(=O)NC(C)C)C3)c1	.	.	.	-3.1	-1.1	0.7
CC1CC(C)CN(C(=O)c2ccc(Br)c(S(=O)(=O)N3CCOCC3)c2)C1 (centres undefined)	-0.7	0.0	2.2	-1.7	7.9	1.5
Cc1cc(C)n(S(=O)(=O)c2ccc(C(C)(C)C)cc2)n1	-8.9	54.5*	-21.4	11.8	-10.2	0.8
CCC(C)(C)C1CCc2[nH]nc(C(=O)NCCCNC(=O)OC(C)(C)C)c2C1 (centres undefined)	-1.9	0.7	8.5	-11.5	23.9	0.2
COc1cccc(COc2cc3ccccc3nc2C)c1	-0.9	33.9*	-6.5	22.0	11.8	5.6
CC(Oc1ccccc1F)C(=O)Nc1ccc2ccccc2c1 (centres undefined)	-1.3	-7.7	6.6	0.2	-2.7	-0.7
